Among the data in PubChem BioAssay (Tox21) are Potency and max activation values, retold here.

A short description of assay [1]: Caspase-3/7 induction in HepG2 cells by small molecules, qHTS assay (AID 1346978). Also: nearly all actives have a fitted effect of over 15% in size. A digest of the protocol: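 Wild-type HepG2 cells (2,000/well) were settled 5 h at 37 C, 5% CO2, then exposed to compounds in DMSO for 17 h. Caspase-3/7 activity was read by luminescence 30 min after adding Caspase-Glo 3/7 reagent at room temperature.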
In general terms: qHTS replaces the single test concentration by a dilution series.

Assay [2] can be described thus: Caspase-3/7 induction in CHO-K1 cells by small molecules, qHTS cell viability counter screen (AID 1346979). Also: nearly all actives have a fitted effect of over 35% in size. The gist of the method: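 CellTiter-Fluor viability check, qHTS format: wild-type CHO-K1, 16hr compound treatment, 1hr reagent incubation, fluorescence read.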
A short description of assay [3]: Caspase-3/7 induction in CHO-K1 cells by small molecules, qHTS assay (AID 1346980). Also: nearly all actives have a fitted effect of over 15% in size. The gist of the method: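 Wild-type cells were seeded at 1,500 per well and settled 5 hr at 37 C, 5% CO2, then exposed to DMSO-dissolved compounds for 17 hr. Caspase-Glo 3/7 reagent was added, and luminescence was read after 30min at room temperature.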
A short description of assay [4]: Caspase-3/7 induction in HepG2 cells by small molecules, qHTS cell viability counter screen (AID 1346981). Also: series mostly up to about 92 µM; nearly all actives have a fitted effect of over 30% in size. The gist of the method: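 In this quantitative HTS counter screen, compounds delivered in DMSO were left on unmodified HepG2 cells for 16 hr at 37 C. Viability was then determined fluorometrically with CellTiter-Fluor, in parallel with caspase-3/7 induction in the same wells.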

Assay [5] concerns the target Nuclear receptor subfamily 1 group I member 2 (Homo sapiens) (UniProt O75469). Briefly: Human pregnane X receptor (PXR) small molecule agonists, qHTS assay (AID 1346982). Also: nearly all actives have a fitted effect of over 35% in size. Also: potency is read from the fitted curve at half-maximal effect. The gist of the method:
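Reporter HepG2 cells expressing PXR-Luc are cultured in charcoal-stripped FBS (5%), treated with compounds for 24 hr at 37 C, and assayed by ONE-Glo luminescence after 30 min at room temperature.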

The target of assay [6] is Nuclear receptor subfamily 1 group I member 2 (Rattus norvegicus) (UniProt Q9R1A7). Briefly: Rat pregnane X receptor (rPXR) activation by small molecules, qHTS assay (AID 1346983). Also: nearly all actives have a fitted effect of over 20% in size. Particulars: rPXR luciferase reporter cells, One-Glo luminescence, 24 h; max activation: stronger effect = higher value. The gist of the method:
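Cell-based rPXR luciferase reporter assay, 2,000 cells per well, rested 5hr at 37 C before compound addition in DMSO, then 24 hr at 37 C. One-Glo reagent was added and luminescence read after 30 min at room temperature.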

The target in assay [7] is Nuclear receptor subfamily 1 group I member 2 (Homo sapiens) (UniProt O75469). The assay can be described thus: CYP3A4 induction through human pregnane X receptor (PXR) by small molecules, qHTS assay (AID 1346984). Also: nearly all actives have a fitted effect of over 40% in size. A digest of the protocol: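 Induction measured in HepG2-based DPX-2 cells co-expressing human PXR and a CYP3A4 promoter-driven luciferase. After a 24-hour compound exposure, cells received CYP3A4 luciferin substrate at 3uM final for 3 hours, and light output was then recorded.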
Chain of Nuclear receptor subfamily 1 group I member 2 (Homo sapiens) (O75469 whole entry, looked up): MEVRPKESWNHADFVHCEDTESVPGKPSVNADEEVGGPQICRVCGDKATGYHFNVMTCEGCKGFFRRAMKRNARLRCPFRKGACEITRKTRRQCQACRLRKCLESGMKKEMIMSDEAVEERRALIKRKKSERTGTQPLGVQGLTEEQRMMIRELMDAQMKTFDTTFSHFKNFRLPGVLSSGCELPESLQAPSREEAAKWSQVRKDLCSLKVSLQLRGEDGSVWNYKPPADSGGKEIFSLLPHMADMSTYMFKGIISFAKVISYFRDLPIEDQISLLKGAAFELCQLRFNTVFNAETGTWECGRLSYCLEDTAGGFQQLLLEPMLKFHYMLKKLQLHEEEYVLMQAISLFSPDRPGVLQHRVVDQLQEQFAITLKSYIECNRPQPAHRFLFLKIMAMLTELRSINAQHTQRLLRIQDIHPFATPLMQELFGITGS

Assay [8] shares this target. The assay can be described thus: Human pregnane X receptor (PXR) activation by small molecules, qHTS assay (AID 1346985). Also: nearly all actives have a fitted effect of over 40% in size. Also: potency is read from the fitted curve at half-maximal effect. The gist of the method:
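DPX-2 cells (HepG2 co-transfected with a PXR response element and a CYP3A4-promoter luciferase construct) were seeded at 2,000 per well, rested 5 hr at 37C, then exposed to DMSO-dissolved compounds for 24 hr. Activation was read as luciferase luminescence.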

Assay [9] addresses Acetylcholinesterase (Homo sapiens) (UniProt P22303). The assay can be described thus: Acetylcholinesterase (AChE) small molecule antagonists: colormetric cell-based qHTS assay (AID 1347395; calls by dose curve; also: nearly all actives have a fitted effect of over 30% in size; also: potency is read from the fitted curve at half-maximal effect). A digest of the protocol: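 AChE inhibition read colorimetrically via DTNB–thiocholine in SH-SY5Y cells. Compound 30 min, substrate 90 min, both 37 C.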
Assay [10] shares this target. The assay can be described thus: Acetylcholinesterase (AChE) small molecule antagonists: enzyme-based qHTS assay (AID 1347397; calls by dose curve; also: nearly all actives have a fitted effect of over 55% in size). Particulars: Potency: AChE enzyme activity inhibition. The gist of the method:
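Tox21 library chemicals are tested in qHTS format against recombinant human AChE. The enzyme, dispensed at 50 mU/mL, sits with compound for 30 min at room temperature. A DTNB–acetylthiocholine cocktail follows, and colour is read after 10 min.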

Each structure is given as a SMILES string. Unmarked numbers belong to inactive results. Records with an inconclusive call do not appear. Active and inactive are the calls of the source. Unless noted, calls follow the shape of the dose curve; as a rule, active = well fitted curve in the direction sought with a large enough effect in the repeat runs; inconclusive = weak or mixed curves; inactive = no such curve, though single readings can be large; an effect the other way counts as inactive or inconclusive.
% is scaled to controls: 0 for no effect and ±100 for the full control effect.

Chain of Nuclear receptor subfamily 1 group I member 2 (Rattus norvegicus) (Q9R1A7 whole entry, looked up): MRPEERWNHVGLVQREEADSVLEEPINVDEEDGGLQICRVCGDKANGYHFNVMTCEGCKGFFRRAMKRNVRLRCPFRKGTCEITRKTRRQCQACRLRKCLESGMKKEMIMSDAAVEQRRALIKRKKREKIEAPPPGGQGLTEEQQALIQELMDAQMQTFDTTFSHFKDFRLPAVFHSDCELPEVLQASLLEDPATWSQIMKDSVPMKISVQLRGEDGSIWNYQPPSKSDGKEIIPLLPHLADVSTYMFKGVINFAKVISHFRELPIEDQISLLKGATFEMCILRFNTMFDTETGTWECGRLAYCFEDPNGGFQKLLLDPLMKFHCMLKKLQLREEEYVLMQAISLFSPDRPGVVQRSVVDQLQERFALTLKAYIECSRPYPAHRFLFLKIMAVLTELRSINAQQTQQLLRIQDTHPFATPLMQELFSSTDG
Chain of Acetylcholinesterase (Homo sapiens) (P22303 whole entry, looked up): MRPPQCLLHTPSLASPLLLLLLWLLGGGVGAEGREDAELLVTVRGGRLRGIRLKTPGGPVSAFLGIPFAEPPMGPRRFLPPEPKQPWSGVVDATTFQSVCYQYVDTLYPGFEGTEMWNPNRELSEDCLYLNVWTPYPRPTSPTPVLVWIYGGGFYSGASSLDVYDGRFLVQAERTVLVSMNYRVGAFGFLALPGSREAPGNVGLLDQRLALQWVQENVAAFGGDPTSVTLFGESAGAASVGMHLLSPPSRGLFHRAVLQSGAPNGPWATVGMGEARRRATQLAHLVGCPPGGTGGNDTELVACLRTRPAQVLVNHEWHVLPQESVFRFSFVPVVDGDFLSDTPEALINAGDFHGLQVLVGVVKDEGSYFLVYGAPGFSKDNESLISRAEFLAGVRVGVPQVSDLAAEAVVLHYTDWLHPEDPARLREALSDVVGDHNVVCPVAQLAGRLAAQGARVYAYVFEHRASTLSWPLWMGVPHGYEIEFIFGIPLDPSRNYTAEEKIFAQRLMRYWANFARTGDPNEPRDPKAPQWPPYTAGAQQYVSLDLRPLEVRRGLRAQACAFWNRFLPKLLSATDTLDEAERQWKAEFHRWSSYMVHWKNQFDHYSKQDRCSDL

On to `[O]=[Cd]`, for which the Potency entry in [1], in assay [2], in assay [3], in assay [4], in assay [5] and in assay [7] was “inactive” in each case. Also, the Potency entry in assay [8], in [9] and in [10] was “inactive” each time. The max activation in [6] is 0.414%.

Consider `COc1cc2c(cc1OC)[C@@]13CCN4CC5=CCO[C@H]6CC(=O)N2[C@H]1[C@H]6[C@H]5C[C@H]43`, for which the Potency entry in assay [1], in [2], in assay [3], in [4], in [7] and in assay [9] was “inactive” each time. In addition, the Potency entry in assay [10] was “inactive”. The Potency in [5] was 21.7 µM (active). In assay [6], the max activation was -4.15%.

Regarding `O=C(O)c1cccc(Cl)c1`, the Potency result in assay [1], in [2], in [3], in assay [4], in assay [5] and in assay [9] was “inactive” in each case. The Potency result in assay [10] was “inactive”.

As for `O=S(=O)(O)C(F)(F)C(F)(F)C(F)(F)C(F)(F)C(F)(F)C(F)(F)F`, the Potency result in assay [1], in assay [2], in [3], in assay [4], in assay [5] and in [9] was “inactive” throughout. In assay [10], the Potency entry was “inactive”.

Consider `C[C@@H]1CN(C2CCC(C#N)(c3ccc(F)cc3)CC2)CC[C@]1(C(=O)O)c1ccccc1` (some centres not stated), for which the Potency result in assay [1], in assay [2], in assay [3], in [4], in [5] and in assay [7] was “inactive” each time. For the same molecule, the Potency entry in assay [8], in assay [9] and in [10] was “inactive” each time. The max activation in [6] was -1.37%.

Consider `CCSC(=O)N(CC)C1CCCCC1`, for which the Potency result in [1], in assay [2], in assay [3], in assay [4], in [5] and in [9] was “inactive” throughout. The Potency result in assay [10] is “inactive”.

Take `OC(c1ccccc1)(c1ccccc1)C1CCNCC1`: the Potency entry in assay [1], in assay [2], in [3], in [4], in assay [5] and in assay [7] was “inactive” throughout. For the same molecule, the Potency entry in assay [8], in assay [9] and in assay [10] was “inactive” in each case. Moreover, in assay [6], the max activation is -4.65%.

As for `NC1=NC(=O)C(c2ccccc2)O1` (configuration not stated), the Potency entry in assay [1], in [2], in [3], in [4], in assay [5] and in assay [7] was “inactive” each time. For the same molecule, the Potency entry in [8], in assay [9] and in assay [10] was “inactive” each time. Also, in [6], the max activation was -2.64%.

Take `CC(C)[N+](=O)[O-]`: the Potency result in assay [1], in assay [2], in [3], in [4], in assay [5] and in assay [9] was “inactive” each time. In addition, in assay [10], the Potency entry was “inactive”.

For the molecule `CCOP(=S)(OCC)Oc1cc(-c2ccccc2)on1`, the Potency entry in assay [1], in assay [2], in assay [3] and in assay [4] was “inactive” in each case. Further, the Potency is 24.3 µM (active) in assay [5] and 63.3 µM (active) in assay [9].

As to `CCC(=O)C(CCN(C)C)(c1ccccc1)c1ccccc1`, the Potency result in assay [1], in assay [2], in assay [3], in assay [4], in assay [9] and in assay [10] was “inactive” throughout. The Potency in [5] is 16.8 µM (active).

For `CC(C)(C)OC(=O)c1ncn2c1[C@@H]1CCCN1C(=O)c1c(Br)cccc1-2`, the Potency result in assay [1], in [2], in [3], in [4], in [9] and in [10] was “inactive” in each case. Also, the Potency in [5] is 13.3 µM (active); in assay [8], 15.8 µM (active). The max activation in [6] was -1.76%.

Turning to `CC(C)CC(N(C)C)C1(c2ccc(Cl)cc2)CCC1` (configuration not stated), the Potency entry in assay [1], in [2], in assay [3], in assay [4], in assay [5] and in assay [7] was “inactive” in each case. The Potency entry in assay [8] was “inactive”. Besides, the max activation in assay [6] is -2.56%.

For `COc1ccc(C(=O)N2CCCC2=O)cc1`, the Potency result in assay [1], in assay [2], in assay [3] and in [4] was “inactive” throughout.

In the case of `ClCC(Cl)(Cl)Cl`, the Potency result in assay [1], in [2], in [3], in assay [4], in [5] and in assay [9] was “inactive” throughout. Also, in assay [10], the Potency result was “inactive”.

For the molecule `NC(=O)c1cc([N+](=O)[O-])cc([N+](=O)[O-])c1`, the Potency entry in [1], in assay [2], in [3], in assay [4], in [5] and in assay [7] was “inactive” each time. Besides, the Potency result in [8] and in assay [10] was “inactive” each time. In addition, the max activation in [6] was -0.752%.

As to `CCOP(=S)(OCC)Oc1nc(Cl)n(C(C)C)n1`, the Potency result in [1], in [2], in assay [3] and in assay [4] was “inactive” each time. The Potency in assay [5] is 6.86 µM (active).

Turning to `Nc1n[nH]c(N)n1`, the Potency entry in assay [1], in [2], in assay [3], in assay [4], in [5] and in [9] was “inactive” each time. Moreover, in [10], the Potency entry was “inactive”.

In the case of `CN1CCC(O)(c2ccc(F)cc2)C(C(=O)c2ccc(F)cc2)C1` (configuration not stated), the Potency entry in assay [1], in assay [2], in [3], in assay [4], in assay [7] and in [8] was “inactive” throughout. Also, the Potency result in assay [9] and in [10] was “inactive” throughout. Further, in assay [5], the Potency was 13.3 µM (active). Also, the max activation in [6] was -0.751%.

With `CCCCP(CCCC)CCCC`, the Potency entry in [1], in [2], in assay [3], in assay [4], in [5] and in assay [9] was “inactive” throughout. Also, the Potency result in assay [10] is “inactive”.

In the case of `[As]#[In]`, the Potency entry in assay [1], in [2], in [3], in assay [4], in assay [5] and in assay [9] was “inactive” in each case. In [10], the Potency result was “inactive”.

With `CCCCOC(=O)[C@@H](C)Oc1ccc(Oc2ccc(C#N)cc2F)cc1`, the Potency entry in assay [1], in assay [2], in [3], in assay [4], in assay [5] and in assay [9] was “inactive” each time. Moreover, the Potency entry in [10] is “inactive”.

Turning to `O=C(CCCN1CCC(n2c(=O)[nH]c3ccccc32)CC1)c1ccc(F)cc1`, the Potency entry in assay [1], in assay [2], in assay [3], in assay [4], in assay [7] and in [8] was “inactive” in each case. Moreover, the Potency result in assay [9] and in [10] was “inactive” each time. Besides, the Potency in [5] is 13.3 µM (active). Moreover, the max activation in assay [6] was -1.58%.

Consider `CCN(CC)C(C)C(=O)c1ccccc1` (configuration not stated), for which the Potency result in [1], in [2], in [3], in [4], in [5] and in assay [7] was “inactive” in each case. The Potency entry in assay [8], in assay [9] and in assay [10] was “inactive” each time. In addition, in [6], the max activation was -2.77%.

Take `O=C1OC(c2ccc(O)c(S(=O)(=O)O)c2)(c2ccc(O)c(S(=O)(=O)O)c2)c2c(Br)c(Br)c(Br)c(Br)c21`: the Potency result in [1], in [2], in assay [3], in assay [4], in assay [5] and in assay [7] was “inactive” throughout. In addition, the Potency entry in assay [8], in assay [9] and in assay [10] was “inactive” throughout. For the same molecule, the max activation in [6] was -0.923%.

With `CN/C(=N\[N+](=O)[O-])NCC1CCOC1` (configuration not stated), the Potency entry in [1], in [2] and in [3] was “inactive” each time.

With `CN1C(=S)CN=C(c2ccccc2)c2cc(Cl)ccc21`, the Potency result in [1], in assay [2], in assay [3], in assay [4], in [9] and in [10] was “inactive” in each case. Moreover, the Potency in assay [5] is 26.6 µM (active); in assay [8] it was 14.1 µM (active). The max activation in assay [6] was -0.756%.

Regarding `CC(=O)Nc1cc([As](=O)(O)O)ccc1O`, the Potency result in assay [1], in [2], in assay [3], in assay [4], in assay [5] and in [7] was “inactive” each time. In addition, the Potency result in [8], in assay [9] and in assay [10] was “inactive” in each case. Also, the max activation in [6] is -4.41%.
